# “And” between values parts separate entries of the source, which are not always exact repeats. Equal entries are not always repeated. Results filed as inconclusive are left out. A call without a number means that no potency is given here. Some compounds were tested as several samples or in several runs, with calls that do not always agree. Values without a mark were called inactive. The source made the active and inactive calls. The call rests on the fitted dose curve; in most records, active means well fitted curve in the direction sought with a large enough effect; inconclusive means small, poorly fitted or top-dose-only effect, or another doubt; inactive means no such curve, though single readings can be large; an effect the other way counts as inactive or inconclusive.
# Experiments:
# [1] = tested on: CRL-7250; test: Cytotoxic Profiling of Annotated Libraries Using Quantitative High-Throughput Screening (AID 1296008); conditions: Five cell lines viability, CellTiter-Glo ATP luminescence, 48-72 h; max response: active compounds read low; further: nearly all actives have a fitted effect of over 60% in size; further: potency means the concentration at half of the fitted maximal effect
# Summary of the method: (§1)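 Cells exposed to compounds for 48 or 72 hr at 37 degrees Celsius. Viability read as ATP-coupled luminescence with CellTiter-Glo after 10 min at room temperature.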
# [2] = tested on: HEK293; test: as above; conditions: Five cell lines viability, CellTiter-Glo ATP luminescence, 48-72 h; max response: active compounds read low
# Summary of the method: as §1
# [3] = tested on: HaCat; test: as above; conditions: Five cell lines viability, CellTiter-Glo ATP luminescence, 48-72 h; max response: active compounds read low
# Summary of the method: as §1
# [4] = tested on: KB-3-1; test: as above; conditions: Five cell lines viability, CellTiter-Glo ATP luminescence, 48-72 h; max response: active compounds read low
# Summary of the method: as §1
# [5] = tested on: NIH3T3; test: as above; conditions: Five cell lines viability, CellTiter-Glo ATP luminescence, 48-72 h; max response: active compounds read low
# Summary of the method: as §1
# [6] = tested on: HACAT; test: qHTS assay to identify novel small-molecules to repurpose for Merkel cell carcinoma treatment (AID 1296009); conditions: MCC and control cell lines, CellTiter-Glo viability, 72 h; at 44.8 µM (top of the series) unless noted; further: nearly all actives have a fitted effect of over 60% in size; further: potency means the concentration at half of the fitted maximal effect
# Summary of the method: (§2)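 Cells were treated for 72 hr at 37 degree celsius with compounds in 8- or 11-point dose response. Viability was read by CellTiter-Glo luminescence, normalized to no-cell (cytotoxicity) and DMSO controls.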
# [7] = tested on: MCC-13; test: as above; conditions: MCC and control cell lines, CellTiter-Glo viability, 72 h; series mostly up to 46 µM
# Summary of the method: as §2
# [8] = tested on: MCC-26; test: as above; conditions: MCC and control cell lines, CellTiter-Glo viability, 72 h; series mostly up to 46 µM
# Summary of the method: as §2
# [9] = tested on: MKL-1; test: as above; conditions: MCC and control cell lines, CellTiter-Glo viability, 72 h; series mostly up to 46 µM
# Summary of the method: as §2
# [10] = tested on: MKL-2; test: as above; conditions: MCC and control cell lines, CellTiter-Glo viability, 72 h; series mostly up to 46 µM
# Summary of the method: as §2
# [11] = tested on: UISO; test: as above; conditions: MCC and control cell lines, CellTiter-Glo viability, 72 h; series mostly up to 46 µM
# Summary of the method: as §2
# [12] = tested on: WaGa; test: as above; conditions: MCC and control cell lines, CellTiter-Glo viability, 72 h; series mostly up to 46 µM
# Summary of the method: as §2
# [13] = tested on: C33A; test: Primary qHTS to identify gynecologic anti-cancer compounds using libraries of approved drugs and bioactive compounds (AID 1345084); conditions: Gynecologic cancer cell panel viability, ATPlite luminescence, 48 h; series mostly up to 57.5 µM; further: nearly all actives have a fitted effect of over 55% in size
# Summary of the method: (§3)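 In this quantitative HTS, cell killing is estimated from loss of ATP-dependent luciferase light. Cells see five compound concentrations over a 48 h exposure.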
# [14] = tested on: CAOV3; test: as above; conditions: Gynecologic cancer cell panel viability, ATPlite luminescence, 48 h; series mostly up to 57.5 µM
# Summary of the method: as §3
# [15] = tested on: HEK293T; test: qHTS assay to identify novel small-molecules to repurpose for Merkel cell carcinoma treatment (AID 1296009); conditions: MCC and control cell lines, CellTiter-Glo viability, 72 h; at 44.8 µM (top of the series); further: nearly all actives have a fitted effect of over 60% in size; further: potency means the concentration at half of the fitted maximal effect
# Summary of the method: as §2
# [16] = tested on: TAB113; test: qHTS profiling for inhibitors of Plasmodium falciparum proliferation (AID 504749); further: nearly all actives have a fitted effect of over 60% in size; further: potency means the concentration at half of the fitted maximal effect; conditions: P. falciparum in erythrocytes, SYBR Green DNA, 72 h; series mostly up to 28.7 µM
# Summary of the method: (§4)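 P. falciparum-infected erythrocytes (0.3% parasitemia, 2.5% hematocrit) incubated with compound 72 h at 37 C, 5% CO2. Parasite DNA detected by SYBR Green after lysis, overnight at room temperature; normalised to 0.29 uM artemisinin and DMSO.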
# [17] = tested on: TAB165; test: as above; conditions: P. falciparum in erythrocytes, SYBR Green DNA, 72 h; series mostly up to 28.7 µM
# Summary of the method: as §4
# [18] = tested on: W2; test: as above; conditions: P. falciparum in erythrocytes, SYBR Green DNA, 72 h; series mostly up to 28.7 µM
# Summary of the method: as §4
# [19] = tested on: NIH3T3; test: qHTS assay to identify novel small-molecules to repurpose for Merkel cell carcinoma treatment (AID 1296009); conditions: MCC and control cell lines, CellTiter-Glo viability, 72 h; at 44.8 µM (top of the series) unless noted; further: nearly all actives have a fitted effect of over 60% in size; further: potency means the concentration at half of the fitted maximal effect
# Summary of the method: as §2
# [20] = tested on: TAB109; test: qHTS profiling for inhibitors of Plasmodium falciparum proliferation (AID 504749); further: nearly all actives have a fitted effect of over 60% in size; further: potency means the concentration at half of the fitted maximal effect; conditions: P. falciparum in erythrocytes, SYBR Green DNA, 72 h; series mostly up to 28.7 µM
# Summary of the method: as §4
smiles,measurement,setting,value
Cc1ccccc1C(C(=O)NC1CCCCC1)N(C(=O)Cn1ccnc1C)c1cccc(F)c1 (configuration not stated),max response,[1],-5.16%
same,outcome,[1],inactive
same,max response,[2],-0.939%
same,outcome,[3],inactive
same,max response,[4],1.35% and 1.14%
same,max response,[5],-2.46% and -16.9%
same,outcome,[6],inactive
same,Potency,[7],inactive
same,Potency,[8],inactive
same,Potency,[9],inactive
same,Potency,[10],inactive
same,Potency,[11],inactive
same,Potency,[12],inactive
same,Potency,[13],inactive
same,Potency,[14],inactive
CNC(=O)c1ccc2cc(C3(O)CCn4cncc43)ccc2c1 (configuration not stated),max response,[1],-2.53% and -8.91%
same,max response,[2],-5.04% and 1.96%
same,max response,[3],0.87%
same,outcome,[3],inactive
same,max response,[4],-2.71%
same,outcome,[4],inactive
same,max response,[5],3.68% and 1.07%
same,outcome,[6],inactive
same,Potency,[7],inactive
same,Potency,[9],inactive
same,Potency,[10],inactive
same,Potency,[11],inactive
same,Potency,[12],inactive
same,Potency,[13],inactive
same,Potency,[14],inactive
O=C(Nc1ccccc1-c1cn2c(CN3CCNCC3)csc2n1)c1cnc2ccccc2n1,Potency,[1],26.4 µM (active)
same,Potency,[2],23.5 µM (active)
same,max response,[3],4.92%
same,outcome,[3],inactive
same,Potency,[5],29.6 µM (active)
same,outcome,[6],inactive
same,Potency,[8],33.2 µM (active)
same,Potency,[12],inactive
same,Potency,[13],inactive
O=C(CCN1CCN(C(=O)OCc2cc(Cl)cc(Cl)c2)CC1)c1ccc2[nH]c(=O)oc2c1,max response,[1],-14.6%
same,outcome,[1],inactive
same,Potency,[2],9.2 µM (active)
same,max response,[2],-21.4%
same,max response,[3],-8.98% and -29.3%
same,max response,[4],-3.38% and 0.622%
same,max response,[5],1.12% and -60.6%
same,Potency,[7],inactive
same,Potency,[8],inactive
same,Potency,[9],inactive
same,Potency,[10],inactive
same,Potency,[11],inactive
same,Potency,[12],inactive
same,Potency,[13],inactive
same,Potency,[14],inactive
CC(=O)Oc1cc2c(s1)CCN(C(C(=O)C1CC1)c1ccccc1F)C2 (configuration not stated),max response,[1],4.12%
same,Potency,[2],2.96 µM (active)
same,max response,[3],0.622%
same,Potency,[4],4.69 µM (active)
same,max response,[4],-10.7%
same,Potency,[7],inactive
same,Potency,[8],inactive
same,Potency,[9],11.8 µM (active)
same,Potency,[10],10.5 µM (active)
same,Potency,[12],10.5 µM (active)
same,Potency,[13],inactive
same,Potency,[14],inactive
COc1cc2ncnc(-n3nc(-c4ccccn4)nc3N)c2cc1OC,Potency,[1],3.55 µM (active)
same,max response,[1],-12.8%
same,outcome,[2],inactive
same,Potency,[3],3.17 µM (active)
same,outcome,[3],inactive
same,outcome,[4],inactive
same,max response,[5],0.54% and -22.1%
same,outcome,[6],inactive
same,outcome,[15],inactive
same,Potency,[7],inactive
same,Potency,[8],inactive
same,Potency,[9],inactive
same,Potency,[10],inactive
same,Potency,[12],inactive
same,Potency,[13],inactive
same,Potency,[14],inactive
CN(C)CCC(c1ccccc1)c1ccccn1 (configuration not stated),Potency,[16],inactive
same,Potency,[17],inactive
same,Potency,[18],4.26 µM (active)
same,max response,[1],-4.39%
same,max response,[2],-3.33%
same,outcome,[2],inactive
same,outcome,[3],inactive
same,max response,[4],-8.17% and 1.69%
same,max response,[5],-1.68%
same,outcome,[5],inactive
same,outcome,[6],inactive
same,outcome,[15],inactive
same,Potency,[7],inactive
same,Potency,[8],inactive
same,Potency,[9],inactive
same,Potency,[10],inactive
same,outcome,[19],inactive
same,Potency,[11],inactive
same,Potency,[12],inactive
same,Potency,[13],inactive
same,Potency,[14],inactive
Clc1ccc(Cn2c(CN3CCCC3)nc3ccccc32)cc1,outcome,[20],inactive
same,Potency,[16],inactive
same,Potency,[17],inactive
same,max response,[1],-0.466%
same,outcome,[1],inactive
same,max response,[2],-18%
same,max response,[3],-16.9%
same,outcome,[3],inactive
same,max response,[4],4.33% and 5.03%
same,max response,[5],3.2% and 1.49%
same,outcome,[6],inactive [at 17.4 µM]
same,Potency,[7],inactive
same,Potency,[9],inactive
same,Potency,[12],inactive
same,Potency,[13],inactive
same,Potency,[14],inactive
CC(C)(C)c1cc(C(=O)O)c(NC(=O)Nc2ccc3[nH]ncc3c2)s1,max response,[1],-5.25% and -2.72%
same,max response,[2],-1.74% and 1.5%
same,max response,[3],-3.43%
same,outcome,[3],inactive
same,max response,[4],-9%
same,outcome,[4],inactive
same,max response,[5],-6.15%
same,outcome,[5],inactive
same,outcome,[6],inactive
same,Potency,[7],inactive
same,Potency,[8],inactive
same,Potency,[9],inactive
same,Potency,[10],inactive
same,outcome,[19],inactive
same,Potency,[11],inactive
same,Potency,[12],inactive
same,Potency,[13],inactive
same,Potency,[14],inactive
CC(C)C(=O)Oc1ccc(CO)cc1[C@H](CCN(C(C)C)C(C)C)c1ccccc1,max response,[1],-3.71% and 3.58%
same,max response,[2],-22.5% and -1.3%
same,max response,[3],-23.8%
same,outcome,[3],inactive
same,max response,[4],-1.04% and 2.37%
same,max response,[5],-3.14%
same,outcome,[5],inactive
same,outcome,[6],inactive
same,Potency,[7],inactive
same,Potency,[8],inactive
same,Potency,[9],inactive
same,Potency,[10],inactive
same,outcome,[19],inactive
same,Potency,[11],inactive
same,Potency,[12],inactive
same,Potency,[14],inactive
O=C(O)Cc1cccc2ccccc12,outcome,[20],inactive
same,Potency,[16],inactive
same,Potency,[17],inactive
same,Potency,[18],inactive
same,outcome,[1],inactive
same,max response,[2],0.788% and 3.55%
same,max response,[3],-10.3%
same,outcome,[3],inactive
same,max response,[4],13.8% and -7.33%
same,max response,[5],-0.562% and 0.69%
same,outcome,[6],inactive
same,Potency,[7],inactive
same,Potency,[8],inactive
same,Potency,[9],inactive
same,Potency,[10],inactive
same,Potency,[11],inactive
same,Potency,[12],inactive
same,Potency,[13],inactive
same,Potency,[14],inactive
